Screening results as filed in PubChem.
HCV inhibitor: HCV inhibition; actives 3.4% (n = 340,000); Potency, µM (highest dose often 41.8 µM), for inactives: at the highest dose activity change, negative = inhibition, most hits filed as inhibitors; AID 651820; Huh7.5.1 HCVcc-Cre infection, luciferase reporter, 44 h; active = well fitted inhibition curve with a large enough effect; inconclusive = small, poorly fitted or top-dose-only effect, or another doubt; inactive = no such curve, though single readings can be large or run the other way
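Whole-lifecycle infectious HCVcc-Cre system; cells 1,000/well, compound then virus (~0.5 moi) added 4 h after plating, 44 h culture. Luciferase read 15 sec following 15 min substrate incubation, room temp.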
MARV entry inh: blocks Marburg virus binding to or entry into cells | Marburg virus pseudotyped entry inhibition, cell reporter | actives 1.8% (n = 300,000) | Potency, µM (doses to about 37.8 µM), for inactives: top-dose activity change, negative = inhibition, usual class: inhibitors; calls by dose curve; tested in HEK293 cells
VACV Venus inh: vaccinia inhibition (Venus reporter) | Vaccinia virus Venus reporter expression, fluorescence | Potency, µM (highest dose often 36.5 µM), without a hit: at the top dose activity change, negative = inhibition, most hits filed as inhibitors | actives 0.46% (n = 330,000); calls by dose curve; tested in A549 cells; also: nearly all actives have a fitted effect of over 30% in size
Lassa entry inh: inhibitors of Lassa virus binding or cell entry | actives 1.2% (n = 300,000) | AID 540256 | Lassa virus pseudotype entry inhibition, cell reporter | Potency, µM (top dose mostly 37.9 µM), for the others: at the highest dose activity change, negative = inhibition, actives largely listed as inhibitors; calls by dose curve; tested in HEK293 cells; also: nearly all actives have a fitted effect of over 50% in size
VACV mCherry inh: inhibitors of vaccinia virus infection (mCherry reporter signal). actives 0.63% (n = 310,000). AID 720579. Vaccinia virus mCherry reporter infection, fluorescence. Potency, µM (series often up to 36.5 µM), for the others: at the top dose activity change, negative = inhibition, most hits filed as inhibitors; calls by dose curve; tested in A549 cells; also: nearly all actives have a fitted effect of over 35% in size
Active calls of the source: *; i = inactive; ? = inconclusive; · = not tested or not shown; [ ] = remark or other dose. Rows were chosen to be rich in hits. Some 4.6% of all compounds tested hit in one or more screens of this group. % is scaled to controls: 0 for no effect and ±100 for the full control effect; potency is read from the fitted curve at half-maximal effect.

SMILES	HCV inhibitor	MARV entry inh	VACV Venus inh	Lassa entry inh	VACV mCherry inh
CCc1cnc2ccccc2c1/C=C/c1ccc(N(C)C)cc1	·	·	-18%	·	-5%
Cc1cc(Cl)ccc1OCC(=O)NC(=S)Nc1ccccc1N1CCOCC1	2%	-1%	-8%	?	-1%
C[C@@H]1C=CCCO[C@]12C(=O)N(Cc1ccc(Br)cc1)c1cccc(Br)c12	·	7%[14.2 µM]	·	·	·
O=C(CCl)Nc1cccc2ncccc12	13µM*	?	?	?	3.5µM*
Cc1cccc(C)c1OCc1cc(C(=O)N2CCC(c3ccncc3)CC2)no1	7.9µM*	?	-20%	14%[46.1 µM]	-16%
COc1ccc(C(=O)Nc2ccc(C(=O)c3ccccc3)cc2)cc1	?	-17%[46.1 µM]	-13%[7.34 µM]	-26%	i[7.34 µM]
O=c1cc(N2CCCCC2)c(-c2ccccc2)nn1Cc1ccc(Cl)cc1	-20%	?	-22%	-16%	·
CSc1oc(-c2ccco2)nc1S(=O)(=O)c1ccc(C)cc1	0%	?	-8%	11%[46.1 µM]	-25%
CCN(c1ccccc1)S(=O)(=O)c1ccc(Cl)c(NC(=O)CNCc2ccccc2OC)c1	11µM*	?	-16%	?	i
NC1N=CC(c2cc3ccccc3oc2=O)S1 (stereo not drawn)	·	-13%[46.1 µM]	·	·	·
CCOc1ccccc1-c1cc(C(=O)N/N=C/c2ccc(O)c(OC)c2)c2ccccc2n1	-4%	?	10%	7.1µM*	13µM*
CCc1cccc(Nc2c([N+](=O)[O-])cc(C(=O)N3CC(=O)Nc4ccccc43)cc2[N+](=O)[O-])c1	14µM*	-38%	-18%	?	-3%
CCC(O)C1CCN(C(=O)c2cc(COc3ccc4ncccc4c3)on2)CC1 (stereo not drawn)	1.8µM*	?	-24%	?	-18%
Cc1scc(C(=O)N/N=C/c2ccc(OC(C)C)cc2)c1C	-16%	13%	-1%	?	-11%
COc1ccc(NC(=O)C2=CC(c3ccc(C)cc3)=NS(=O)(=O)N2C)cc1OC	?	·	-11%	·	i
Cn1c(=O)c(=O)n(C)c2cc(S(=O)(=O)Nc3ccc(Cl)c(C(F)(F)F)c3)ccc21	·	-3%[46.1 µM]	-6%	25%[46.1 µM]	-14%
CCCCN(CC)S(=O)(=O)c1ccc(C(=O)Nc2nnc(-c3cccs3)o2)cc1	?	8.9µM*	?	?	-17%
O=C(CCc1nnc2n(Cc3ccc(F)cc3)c(=O)c3ccccc3n12)N1CCN(c2ccccn2)CC1	14µM*	·	·	·	·
NC(=O)c1nsc(C(=O)N(c2ccccc2F)C(C(=O)NCc2ccc(F)cc2)c2ccc(O)cc2)c1N (stereo not drawn)	3.5µM*	?	-12%	?	-29%
Cc1ccc2oc3c(c(=O)c2c1)C(c1ccc(OCC(N)=O)cc1)N(Cc1ccc2c(c1)OCO2)C3=O (stereo not drawn)	·	19%[46.1 µM]	1%	3%[46.1 µM]	-10%
COc1ccc(C(CNC(=O)c2oc3ccc(F)cc3c2C)N2CCCCC2)cc1 (stereo not drawn)	11µM*	·	·	·	·
Cc1ccc(C(=O)N/C(=C\c2ccc(-c3ccc(Br)cc3)o2)C(=O)NCCCN(C)C)cc1	2µM*	·	·	·	·
CNCCCCOc1ccccc1-c1ccccc1	13µM*	7.1µM*	?	?	-22%
CCOc1cc(C(=S)N2CCOCC2)ccc1OS(=O)(=O)c1ccc(NC(C)=O)cc1	7.1µM*	-16%	-12%	?	-13%
Cc1ccc(C)c(NC(=O)c2cc(S(=O)(=O)N3CCCCCC3)ccc2F)c1	·	·	-8%	-4%[46.1 µM]	-4%
SMILES	HCV inhibitor	MARV entry inh	VACV Venus inh	Lassa entry inh	VACV mCherry inh
O=C(CN1CCCc2ccccc21)Nc1cccc(S(=O)(=O)N2CCCC2)c1	·	·	-11%	·	-12%
CC(C)C[C@H]1COc2cc(Br)ccc2S(=O)(=O)N1	·	·	-16%	1%[46.1 µM]	-3%
N#Cc1cnc(SCCc2ccccc2)nc1N	2.2µM*	-9%	·	-39%	·
COC(=O)c1c(NC(=O)c2nc(SCc3cccc(C)c3)ncc2Cl)sc2c1CCCC2	·	-3%[46.1 µM]	6%	9%[46.1 µM]	-1%
CCNC(=S)NNC(=O)c1cc(-c2ccc(OCC)cc2)nc2ccccc12	-14%	?	·	1.2µM*	·
COc1cc(CNC2CCCCCCC2)cc(Cl)c1OC	-7%	?	-19%	?	-12%
O=[N+]([O-])c1cccc(-c2ccc(C(=S)N3CCOCC3)o2)c1	-30%	?	1%	17%[46.1 µM]	-16%
C/C(=C\COc1cc(=O)[nH]c2ccccc12)CCC(O)C(C)(C)O (stereo not drawn)	0.32µM*	·	-4%	·	1%
